This is an account of results in PubChem BioAssay (Tox21).

SMILES strings stand for the structures. Inconclusive results are not listed. Calls of active or inactive are those of the source. Unless noted, the call rests on the fitted dose curve; in most records, active means well fitted curve in the direction sought with a large enough effect in the repeat runs; inconclusive means weak or mixed curves; inactive means no such curve, though single readings can be large; an effect the other way counts as inactive or inconclusive.

The target in assay [1] is Aryl hydrocarbon receptor (Homo sapiens) (UniProt P35869). In words: qHTS assay to identify small molecule that activate the aryl hydrocarbon receptor (AhR) signaling pathway (AID 743085). Further: nearly all actives have a fitted effect of over 15% in size. Further: potency means the concentration at half of the fitted maximal effect.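 On activation: HG2L7.5c1 human HepG2 liver cells with stably integrated DRE-driven firefly reporter; series mostly up to about 70 µM.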 A digest of the protocol: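 Cell line HG2L7.5c1 (human hepatoma, 20× DRE-luc). Plated, 5 h 37C, compound/DMSO added, 24 h 37C. CellTiter-Fluor 30 min 37C → fluorescence; then ONE-Glo 30 min RT → luminescence.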
Chain of Aryl hydrocarbon receptor (Homo sapiens) (P35869 whole entry, looked up): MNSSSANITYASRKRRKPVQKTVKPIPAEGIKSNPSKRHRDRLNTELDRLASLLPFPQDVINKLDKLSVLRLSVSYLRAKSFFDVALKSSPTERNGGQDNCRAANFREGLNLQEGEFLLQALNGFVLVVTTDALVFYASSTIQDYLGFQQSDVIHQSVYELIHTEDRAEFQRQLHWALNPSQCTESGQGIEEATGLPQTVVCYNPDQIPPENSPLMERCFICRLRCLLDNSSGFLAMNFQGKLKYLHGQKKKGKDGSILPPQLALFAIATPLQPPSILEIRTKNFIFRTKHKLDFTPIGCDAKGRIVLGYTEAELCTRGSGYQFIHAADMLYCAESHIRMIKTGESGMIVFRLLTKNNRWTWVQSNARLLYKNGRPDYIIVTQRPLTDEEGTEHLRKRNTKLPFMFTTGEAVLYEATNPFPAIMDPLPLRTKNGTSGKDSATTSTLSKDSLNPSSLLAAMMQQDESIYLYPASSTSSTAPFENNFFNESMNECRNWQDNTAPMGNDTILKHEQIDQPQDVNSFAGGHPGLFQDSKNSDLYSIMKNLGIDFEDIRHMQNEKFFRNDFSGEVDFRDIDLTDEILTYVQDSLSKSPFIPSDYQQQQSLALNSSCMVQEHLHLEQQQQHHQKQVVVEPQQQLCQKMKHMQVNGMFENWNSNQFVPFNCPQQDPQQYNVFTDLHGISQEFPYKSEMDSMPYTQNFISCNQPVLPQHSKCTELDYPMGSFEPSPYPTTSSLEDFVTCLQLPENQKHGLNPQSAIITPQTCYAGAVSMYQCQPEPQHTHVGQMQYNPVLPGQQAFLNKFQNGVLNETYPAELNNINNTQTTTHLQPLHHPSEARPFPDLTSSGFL

Assay [2] is described as follows: qHTS assay to identify small molecule that activate the aryl hydrocarbon receptor (AhR) signaling pathway - cell viability counter screen (AID 743086).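 Further: HepG2 liver cells carrying the AhR DRE luciferase reporter; series mostly up to about 70 µM; nearly all actives have a fitted effect of over 45% in size.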 In outline:
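HepG2-AhR-luc (HG2L7.5c1) cells, 4000/well, were preincubated 5 h at 37C, exposed to compound in qHTS format for 24 hr at 37C, then given CellTiter-Fluor for 30 min; viability was read as fluorescence in the reporter wells.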
In general terms: In qHTS, concentration-response curves come from the screen itself.

Assay [3] is described as follows: qHTS assay to identify small molecule antagonists of the peroxisome proliferator-activated receptor gamma (PPARg) signaling pathway - cell viability counter screen (AID 743194). Further: nearly all actives have a fitted effect of over 55% in size. A digest of the protocol: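 PPARg-UAS-bla HEK293H cells were plated, rested 5 h at 37 C, then treated with compounds plus rosiglitazone (50 nM final) for 17 h at 37 C; viability was then read by CellTiter-Glo luminescence after 30 min at room temperature.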

A short description of assay [4]: qHTS assay for small molecule agonists of the antioxidant response element (ARE) signaling pathway - cell viability counter screen (AID 743203; calls by dose curve; further: nearly all actives have a fitted effect of over 55% in size; further: potency means the concentration at half of the fitted maximal effect). A digest of the protocol:
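Parallel cytotoxicity read-out for the ARE-bla screen: HepG2 reporter cells, 16 hrs with compounds, then CellTiter-Glo luminescence.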

Assay [5] in a line: qHTS assay for small molecule activators of the heat shock response signaling pathway - cell viability counter screen (AID 743209). Further: nearly all actives have a fitted effect of over 50% in size. In outline: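 To flag cytotoxic compounds, HSE-bla HeLa cells plated at 1500 cells/well were dosed for 5 h at 37 C, followed by the reporter FRET read and then CellTiter-Glo, with luminescence recorded 30 min after reagent addition.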
A short description of assay [6]: qHTS assay for small molecule activators of the heat shock response signaling pathway (AID 743210; active means well fitted activation curve with a large enough effect in the signal ratio in the repeat runs, with a control signal flat, not every such curve was filed as active; the % refers to the signal ratio; further: series mostly up to about 63 µM). In outline:
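Heat shock element–beta-lactamase HeLa reporter cells; qHTS with compounds for 5 h at 37 C; detection by FRET substrate fluorescence after 2.5 h at RT.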

For assay [7], the target named is Peroxisome proliferator-activated receptor delta (Homo sapiens) (UniProt Q03181). In words: qHTS assay to identify small molecule agonists of the peroxisome proliferator-activated receptor delta (PPARd) signaling pathway (AID 743212; calls by dose curve). In outline: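 Beta-lactamase reporter read by fluorescence (LiveBLAzer B/G FRET, 2 h, room temperature). Test agents, in DMSO, incubated at 37 C with PPARd-bla HEK293H cells.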
Chain of Peroxisome proliferator-activated receptor delta (Homo sapiens) (Q03181 whole entry, looked up): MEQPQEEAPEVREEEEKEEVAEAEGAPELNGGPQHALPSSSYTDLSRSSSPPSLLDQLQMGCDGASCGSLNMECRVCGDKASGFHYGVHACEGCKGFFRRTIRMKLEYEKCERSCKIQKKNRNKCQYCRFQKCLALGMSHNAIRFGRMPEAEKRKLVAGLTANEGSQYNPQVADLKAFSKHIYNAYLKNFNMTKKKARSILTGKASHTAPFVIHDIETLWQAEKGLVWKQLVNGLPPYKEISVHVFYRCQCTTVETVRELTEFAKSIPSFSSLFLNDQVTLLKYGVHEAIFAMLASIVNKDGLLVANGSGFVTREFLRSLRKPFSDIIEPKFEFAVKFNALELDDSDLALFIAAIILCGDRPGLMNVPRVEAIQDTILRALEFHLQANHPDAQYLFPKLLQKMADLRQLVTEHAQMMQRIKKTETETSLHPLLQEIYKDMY

The nature of assay [8]: qHTS assay to identify small molecule antagonists of the peroxisome proliferator-activated receptor delta (PPARd) signaling pathway - cell viability counter screen (AID 743213). Further: nearly all actives have a fitted effect of over 50% in size. In outline: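 HEK293H cells with the PPARd UAS-bla reporter, co-treated 17 h at 37 C with compounds and L165041 (300 nM final), were lysed with CellTiter-Glo. Luminescence indicated viable cell content.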

The target of assay [9] is Bile acid receptor (Homo sapiens) (UniProt Q96RI1). The assay can be described thus: qHTS assay to identify small molecule antagonists of the farnesoid-X-receptor (FXR) signaling pathway (AID 743217; active means well fitted inhibition curve with a large enough effect in the signal ratio in the repeat runs, not every such curve was filed as active; the % refers to the signal ratio). A digest of the protocol:
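Quantitative HTS, beta-lactamase reporter format: FXR-UAS-bla HEK 293T cells co-treated 16 h at 37 °C with compounds and 50 uM final chenodeoxycholic acid, then read by B/G FRET fluorescence.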

Assay [10] shares this target. In words: qHTS assay to identify small molecule agonists of the farnesoid-X-receptor (FXR) signaling pathway (AID 743220; active means well fitted activation curve with a large enough effect in the signal ratio in the repeat runs, not every such curve was filed as active; the % refers to the signal ratio). In outline: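 FXR-UAS-bla HEK 293T cells carrying a UAS-driven beta-lactamase reporter were plated for 5 h at 37C/5% CO2, then exposed to DMSO-dissolved Tox21 10K compounds for 16 h at 37C. A LiveBLAzer B/G FRET substrate was loaded for 2 h at room temperature before fluorescence reading.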

Assay [11] is described as follows: qHTS assay to identify small molecule antagonists of the farnesoid-X-receptor (FXR) signaling pathway - cell viability counter screen (AID 743221; active means well fitted cell-killing curve with a large enough effect in the repeat runs, not every such curve was filed as active; further: nearly all actives have a fitted effect of over 50% in size; further: potency means the concentration at half of the fitted maximal effect). In outline: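 Luminescence from CellTiter-Glo measures cytotoxicity in GeneBLAzer FXR-UAS-bla HEK 293T cells. Cells were exposed to compounds with 50 uM chenodeoxycholic acid (final) for 16 h at 37 C, in wells also used for the reporter readout.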

In assay [12] the target is Vitamin D3 receptor (Homo sapiens) (UniProt P11473). In words: qHTS assay to identify small molecule agonists of the vitamin D receptor (VDR) signaling pathway (AID 743222; calls by dose curve). A digest of the protocol:
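Using LiveBLAzer B/G FRET detection, agonism was scored in VDR-bla cells exposed overnight (16 h, 37C) to DMSO-dissolved compounds; substrate incubation was 2 h at room temperature.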

Assay [13] shares this target. In words: qHTS assay to identify small molecule antagonists of the vitamin D receptor (VDR) signaling pathway (AID 743223; active means well fitted inhibition curve with a large enough effect in the signal ratio in the repeat runs, not every such curve was filed as active; the % refers to the signal ratio). A digest of the protocol: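 Antagonist mode uses 1alpha,25-dihydroxyvitamin D3 at 3 nM final as stimulus. VDR-bla cells receive compounds in DMSO, incubate 16 h at 37C, then a beta-lactamase FRET substrate for 2 h at room temperature before fluorescence measurement.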

Assay [14] is described as follows: qHTS assay to identify small molecule agonists of the vitamin D receptor (VDR) signaling pathway - cell viability counter screen (AID 743224). Further: nearly all actives have a fitted effect of over 50% in size. Further: potency means the concentration at half of the fitted maximal effect. A digest of the protocol:
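Counter screen for cytotoxicity: VDR-bla cells at 2,000 cells/well, 16 h compound exposure, then CellTiter-Glo luminescence after the beta-lactamase measurement.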

In assay [15] the target is Peroxisome proliferator-activated receptor gamma (Homo sapiens) (UniProt P37231). The assay can be described thus: qHTS assay to identify small molecule agonists of the peroxisome proliferator-activated receptor gamma (PPARg) signaling pathway (AID 743094; active means well fitted activation curve with a large enough effect in the signal ratio in the repeat runs, not every such curve was filed as active; the % refers to the signal ratio). In outline: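 Fluorescence-based beta-lactamase readout in HEK293H PPARg UAS-bla cells after 17 h compound exposure (37C) and 1 h B/G FRET substrate incubation at room temperature.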
Chain of Peroxisome proliferator-activated receptor gamma (Homo sapiens) (P37231 whole entry, looked up): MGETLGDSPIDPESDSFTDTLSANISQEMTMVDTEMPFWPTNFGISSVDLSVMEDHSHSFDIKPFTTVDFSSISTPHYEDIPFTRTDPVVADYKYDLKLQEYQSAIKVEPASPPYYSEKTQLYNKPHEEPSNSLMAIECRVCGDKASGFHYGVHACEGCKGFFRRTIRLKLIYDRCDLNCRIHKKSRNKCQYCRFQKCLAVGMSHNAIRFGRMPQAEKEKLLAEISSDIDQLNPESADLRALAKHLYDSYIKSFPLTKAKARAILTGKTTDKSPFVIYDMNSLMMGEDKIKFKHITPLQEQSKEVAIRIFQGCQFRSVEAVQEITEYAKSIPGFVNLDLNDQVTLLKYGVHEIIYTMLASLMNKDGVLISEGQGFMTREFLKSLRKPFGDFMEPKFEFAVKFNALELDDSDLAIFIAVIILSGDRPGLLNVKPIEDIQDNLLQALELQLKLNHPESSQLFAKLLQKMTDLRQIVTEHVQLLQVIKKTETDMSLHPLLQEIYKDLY

Assay [16] has the same target. In words: qHTS assay to identify small molecule antagonists of the peroxisome proliferator-activated receptor gamma (PPARg) signaling pathway (AID 743191; calls by dose curve; further: series mostly up to about 63 µM; nearly all actives have a fitted effect of over 30% in size). In outline:
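GeneBLAzer PPARg UAS-bla HEK293H cells carrying a UAS-driven beta-lactamase reporter were plated at 3000 cells/well, preincubated 5 h at 37C, then given compound for 17 h at 37C; LiveBLAzer B/G FRET substrate was read after 1 h at room temperature.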

Assay [17] in a line: qHTS assay for small molecule agonists of the antioxidant response element (ARE) signaling pathway (AID 743202; active means well fitted activation curve with a large enough effect in the signal ratio in the repeat runs, not every such curve was filed as active; the % refers to the signal ratio). A digest of the protocol: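 Following a 16 h, 37 C exposure of reporter HepG2 cells (ARE-driven beta-lactamase, 2,000 cells/well) to compounds, FRET substrate was applied for 2 h at room temperature and fluorescence intensity recorded.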
Assay [18] in a line: qHTS assay to identify small molecule agonists of the peroxisome proliferator-activated receptor delta (PPARd) signaling pathway - cell viability counter screen (AID 743211). Further: nearly all actives have a fitted effect of over 55% in size. A digest of the protocol: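 HEK293H PPARd-bla, 3000 cells/well; 5 h preincubation 37C/5% CO2; cpd in DMSO, 17 h 37C; B/G FRET substrate 2 h RT; CellTiter-Glo 30 min RT, luminescence.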
The nature of assay [19]: qHTS assay to identify small molecule agonists of the farnesoid-X-receptor (FXR) signaling pathway - cell viability counter screen (AID 743218). Further: nearly all actives have a fitted effect of over 45% in size. In outline: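 Same-well cytotoxicity check on FXR-UAS-bla HEK 293T cells: 5 h attachment, 16 h compound at 37 C, CellTiter-Glo luminescence read at room temperature after 30 min.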
Assay [20] in a line: qHTS assay to identify small molecule antagonists of the vitamin D receptor (VDR) signaling pathway - cell viability counter screen (AID 743225). Further: nearly all actives have a fitted effect of over 50% in size. A digest of the protocol:
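Read-out: CellTiter-Glo luminescence measured 30 min after reagent addition at room temperature. Cells were VDR-bla HEK 293T exposed 16 h at 37C, 5% CO2, to compound with 3 nM final calcitriol agonist.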

Chain of Bile acid receptor (Homo sapiens) (Q96RI1 whole entry, looked up): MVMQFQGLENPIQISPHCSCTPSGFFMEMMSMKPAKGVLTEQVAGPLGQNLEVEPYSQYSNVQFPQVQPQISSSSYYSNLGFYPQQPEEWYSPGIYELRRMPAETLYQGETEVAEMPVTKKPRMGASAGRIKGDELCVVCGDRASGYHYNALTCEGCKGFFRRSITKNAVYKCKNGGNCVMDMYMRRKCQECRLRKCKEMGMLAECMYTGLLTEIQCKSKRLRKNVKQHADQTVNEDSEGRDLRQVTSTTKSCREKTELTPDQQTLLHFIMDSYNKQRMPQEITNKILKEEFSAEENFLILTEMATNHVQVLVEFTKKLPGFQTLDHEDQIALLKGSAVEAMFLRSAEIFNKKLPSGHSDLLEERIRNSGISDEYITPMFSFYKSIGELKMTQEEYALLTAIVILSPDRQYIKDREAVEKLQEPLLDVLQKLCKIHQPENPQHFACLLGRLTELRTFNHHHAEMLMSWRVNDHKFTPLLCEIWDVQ
Chain of Vitamin D3 receptor (Homo sapiens) (P11473 whole entry, looked up): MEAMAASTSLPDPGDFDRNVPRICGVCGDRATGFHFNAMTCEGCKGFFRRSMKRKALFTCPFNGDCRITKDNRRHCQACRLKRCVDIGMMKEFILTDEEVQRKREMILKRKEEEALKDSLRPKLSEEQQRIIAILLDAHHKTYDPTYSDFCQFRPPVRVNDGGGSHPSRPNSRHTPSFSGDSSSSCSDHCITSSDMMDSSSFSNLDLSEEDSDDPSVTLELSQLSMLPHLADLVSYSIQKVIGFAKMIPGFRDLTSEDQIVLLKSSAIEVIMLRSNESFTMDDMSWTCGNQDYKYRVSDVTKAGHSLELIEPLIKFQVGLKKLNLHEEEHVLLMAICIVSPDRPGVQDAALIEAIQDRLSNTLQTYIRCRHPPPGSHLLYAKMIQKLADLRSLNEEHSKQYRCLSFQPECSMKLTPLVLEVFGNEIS

As for `CCc1nc(N)nc(N)c1-c1ccc(Cl)cc1`, the Potency entry in [1], in assay [2], in assay [3], in assay [5], in assay [7] and in [8] was “inactive” each time. Moreover, the Potency result in assay [9], in [12] and in assay [13] was “inactive” in each case. Also, the Potency in [4] was 5.31 µM (active); in assay [11] it was 24.9 µM (active); in assay [14], 17.4 µM (active). Moreover, the molecule was classed as inactive in assay [6] and in assay [10].
Consider `CC1(C)O[C@@H]2C[C@H]3[C@@H]4CCC5=CC(=O)C=C[C@]5(C)[C@@]4(F)[C@@H](O)C[C@]3(C)[C@]2(C(=O)CO)O1`, for which the Potency result in assay [1], in assay [15], in [16], in assay [3], in assay [17] and in assay [4] was “inactive” in each case. Besides, the Potency entry in [5], in assay [18], in [7], in assay [8], in assay [9] and in assay [19] was “inactive” each time. For the same molecule, the Potency result in [11], in [12], in [13], in assay [14] and in assay [20] was “inactive” each time. In addition, the molecule was called inactive in assay [10].
On to `NS(=O)(=O)O`, for which the Potency entry in [1], in assay [15], in [16], in [3], in [17] and in assay [4] was “inactive” each time. Moreover, the Potency result in assay [5], in [18], in assay [7], in assay [8], in assay [11] and in assay [12] was “inactive” in each case. Moreover, the Potency entry in [13], in assay [14] and in [20] was “inactive” throughout. In [6], the result was inactive.
Regarding `CN(C)CCOC(C)(c1ccccc1)c1ccccn1` (stereo not given), the Potency entry in assay [1], in assay [15], in assay [16], in [3], in [17] and in assay [4] was “inactive” each time. The Potency result in [5], in assay [18], in assay [7], in assay [8], in assay [9] and in [19] was “inactive” in each case. Besides, the Potency result in [11], in assay [12], in assay [13], in assay [14] and in assay [20] was “inactive” each time. The call in assay [6] and in assay [10] was inactive.
Regarding `O=C(Nc1ncc([N+](=O)[O-])s1)c1cccs1`, the Potency in [1] was 2.98 µM (active). Moreover, the Potency result in assay [2], in [7], in assay [9], in assay [12] and in [13] was “inactive” each time. The molecule was classed as inactive in assay [6] and in assay [10].
For `Nc1ccc(S(N)(=O)=O)cc1`, the Potency result in assay [1], in [2], in assay [3], in [17], in assay [4] and in assay [5] was “inactive” each time. Besides, the Potency entry in [18], in assay [8], in assay [19], in [11], in assay [14] and in [20] was “inactive” each time. The molecule was called inactive in assay [6].
Take `Cc1c(C(=O)O)c(O)cc2c1C(=O)c1c(O)c([C@@H]3O[C@H](CO)[C@@H](O)[C@H](O)[C@H]3O)c(O)c(O)c1C2=O`: the Potency result in [1], in assay [15], in [16], in [3], in [4] and in assay [5] was “inactive” throughout. The Potency entry in [18], in assay [7], in assay [8], in assay [9], in [19] and in [11] was “inactive” throughout. Further, the Potency entry in [12], in assay [13], in assay [14] and in [20] was “inactive” in each case. In addition, in assay [10], the molecule was called inactive.
